# Assay results taken from ChEMBL document CHEMBL3433997, “St. Jude Leishmania screening dataset” (2016).
# Assays:
# Assay type in all cases: functional
# [1] = molecular target: Solute carrier family 2, facilitated glucose transporter member 1 (Homo sapiens) (UniProt P11166); test: ST_JUDE_LEISH: Cytotoxicity at 2uM final concentration against transgenic Leishmania Mexicana promastigotes LmGLUT1 that are glucose transport deficient and complemented with the human glucose transporter GLUT1. Activity is measured by DNA content using SYBR green in vitro
# Chain of Solute carrier family 2, facilitated glucose transporter member 1 (Homo sapiens) (P11166 whole entry): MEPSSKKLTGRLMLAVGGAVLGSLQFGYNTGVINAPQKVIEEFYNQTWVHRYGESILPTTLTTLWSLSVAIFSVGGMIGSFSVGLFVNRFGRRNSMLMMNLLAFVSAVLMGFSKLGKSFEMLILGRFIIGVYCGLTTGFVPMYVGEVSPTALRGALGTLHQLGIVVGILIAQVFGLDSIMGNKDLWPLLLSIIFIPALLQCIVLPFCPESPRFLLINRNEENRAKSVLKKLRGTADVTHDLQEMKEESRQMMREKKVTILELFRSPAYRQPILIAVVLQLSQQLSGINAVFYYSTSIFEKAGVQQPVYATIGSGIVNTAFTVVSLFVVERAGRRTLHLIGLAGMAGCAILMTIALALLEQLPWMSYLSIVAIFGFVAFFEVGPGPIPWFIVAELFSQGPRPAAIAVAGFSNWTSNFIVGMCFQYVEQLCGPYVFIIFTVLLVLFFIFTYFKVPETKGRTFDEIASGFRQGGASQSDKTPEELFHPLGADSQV
# [2] = molecular target: Hexose transporter 1 (Plasmodium falciparum) (UniProt O97467); test: ST_JUDE_LEISH: Cytotoxicity at 2uM final concentration against transgenic Leishmania Mexicana promastigotes LmPfHT that are glucose transport deficient and complemented with the Plasmodium falciparum hexose transporter. Activity is measured by DNA content using SYBR green in vitro
# [3] = molecular target: Glucose transporter (Leishmania mexicana) (UniProt O61059); test: ST_JUDE_LEISH: Cytotoxicity at 2uM final concentration against transgenic Leishmania Mexicana promastigotes LmGT2 that are glucose transport deficient and complemented with the L. Mexicana glucose transporter 2. Activity is measured by DNA content using SYBR green in vitro
Compound,inhibition [1] [%],inhibition [2] [%],inhibition [3] [%]
CN1CC[C@@H](Oc2cc(CNC(=O)c3ccc(-c4ccc(Cl)cc4)s3)ccc2C(F)(F)F)C1,-1.97,-1.98,-1.59
CCN(CC)CCNc1ccc(Nc2ccnc3cc4ccccc4cc23)cc1,0.35,-0.38,3.92
C[C@@H](Oc1cc(-n2cnc3ccc(NC(=O)NC(C)(C)C)cc32)sc1C(N)=O)c1ccccc1Cl,4.54,3.45,2.98
CCC1CN2CCc3c([nH]c4ccccc34)C2CC1CC1NCCc2cc(OC)c(OC)cc21 (centres undefined),1.68,4.6,0.99
CN(Cc1ccncc1)C(Cc1ccccc1)C1CCN(Cc2ccc(O)c(Cl)c2)CC1 (centres undefined),1.88,2.51,-0.31
c1ccc(CN2CCC(NCc3cccc(-c4cncc5ccccc45)c3)CC2)cc1,9.44,7.7,8.64
CCCN(C(=O)c1ccccc1C)c1nnc(-c2ccccc2C)s1,-1.25,0.17,-3.1
COc1cc(C(=O)N2CCN(C(C)C)CC2)ccc1CN(C)CCCCN1CCN(c2cccc(Cl)c2Cl)CC1,1.77,1.73,0.12
